Results from PubChem BioAssay AID493131 (Broad Institute, 2011).
Screen size: about 340,000 compounds; about 3,300 (0.97%) were called active. The sample as a whole holds a higher share of actives than the screen did. Values without a mark were called inactive.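 Rule for the calls: active = mean activation above about 17%, with every replicate also reaching it (limit read from the data, passing the limit was not always enough); inconclusive = only one of the two conditions met; inactive = the rest.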

target: Protein FosB (Mus musculus) (UniProt P13346); experiment: activators of delta FosB homodimer, primary screen, biochemical, fluorescence polarization, TAMRA-CDK5 oligo, single point (AID 493131); details: purified delta FosB, at 25 µM, hits give high values, percent of positive-control signal above neutral wells;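 note: fluorescence polarization rise as delta FosB binds a TAMRA Cdk5 AP-1 oligo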
Sequence (P13346 whole entry, looked up): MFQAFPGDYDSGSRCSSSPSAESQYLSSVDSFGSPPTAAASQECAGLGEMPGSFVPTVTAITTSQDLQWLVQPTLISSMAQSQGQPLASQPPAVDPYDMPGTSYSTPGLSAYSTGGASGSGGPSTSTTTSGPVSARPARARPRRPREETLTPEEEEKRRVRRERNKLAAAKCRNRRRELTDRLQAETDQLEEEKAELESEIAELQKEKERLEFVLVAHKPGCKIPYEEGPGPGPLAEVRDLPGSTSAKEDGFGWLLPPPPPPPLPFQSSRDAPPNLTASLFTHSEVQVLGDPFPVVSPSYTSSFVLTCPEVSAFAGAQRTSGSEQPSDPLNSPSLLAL

SMILES | activation
O=C(COc1coc(CN2CCN(c3ccccc3)CC2)cc1=O)N1CCc2ccccc21 | -7.12%
CC(C)Nc1ccc(-n2nc3ccccc3[n+]2[O-])cc1 | -2.96%
Cn1ncc2c(NNC(=O)Cc3cccc4ccccc34)ncnc21 | 2.75%
CC(=O)Nc1ccc(S(=O)(=O)N(C)c2nc3ccccc3nc2Cl)cc1 | -7.23%
COc1ccc(C(=O)C2CCCN(S(=O)(=O)c3cccc(C)c3)C2)c(C)c1 (stereo not given) | -8.61%
O=C(COc1coc(CN2CCN(c3ccccc3)CC2)cc1=O)Nc1ccccc1F | -11.2%
CCOC(=O)CNC(=O)CSc1nnc(-c2cccc(OC)c2)n1CC | -2.27%
COc1cc(NS(=O)(=O)c2ccc(NC(=O)c3ccc([N+](=O)[O-])cc3)cc2)ncn1 | -0.999%
O=C(N/N=C/c1cccc(O)c1)c1cc2c(ccc3ccccc32)o1 | 36.7% (active)
COc1ccc(NC(=O)CN(C)C(=O)c2ccc(NC3CC3)c([N+](=O)[O-])c2)cc1 | 4.11%
Cc1ccc(C(=O)NNC(=O)c2cc3cc4ccccc4nc3s2)cc1 | 26.4% (active)
CN(C(=O)COC(=O)c1ccc(Br)o1)c1c(N)n(Cc2ccccc2)c(=O)[nH]c1=O | 5.25%
Nc1nonc1-n1nnc(C(=O)N/N=C/C2CCCCC2)c1-c1ccccc1 | -11.3%
C=CCNC(=O)c1ccc2c3n(nc2c1)-c1ccc(C)cc1CO3 | -4.63%
COC(=O)c1sc2ncccc2c1OCc1ccc(Cl)cc1Cl | 17% (active)
CCCC1C(=O)N2C(N(C)C)=Nc3ccc(C)cc3N2C1=O (stereo not given) | 6.69%
c1ccc2c(CCN3CCNC[C@H]3Cc3cccc4ccccc34)cccc2c1 | 12.1%
COc1ccc(C(=O)Nc2cccc(S(C)(=O)=O)c2)cc1 | -0.053%
O=C(Nc1ccc(Br)cc1)c1cc(S(=O)(=O)Nc2ccccn2)ccc1Cl | 40.2% (active)
C#CCOCCOCCOCCNc1nc(N2CCN(C(=O)C([C@@H](C)O)n3cc([C@@H](N)CCCCN)nn3)CC2)nc(N2CCN(C(=O)[C@H](CCCCN)n3cc(CN)nn3)CC2)n1 (stereo not given in full) | 31.3% (active)
COC(=O)/C(=C\Nc1ccccc1)NC(=O)c1ccc(Cl)cc1Cl | 4.01%
O=C(CCc1ccccc1)Nc1ccc(NC(=O)C2CC2)nc1 | 4.2%
C#CCOCCOCCOCCNc1nc(N2CCN(C(=O)[C@H](CCC(=O)O)n3cc(CN)nn3)CC2)nc(N2CCN(C(=O)[C@H](CCC(=O)O)n3cc(CN)nn3)CC2)n1 | -0.339%

SMILES | activation
COc1ccc(CNC(=O)c2ccc3oc(C(C)C)nc3c2)cc1 | -6.34%
O=C(/C=C/c1ccc(F)cc1)NC(=S)NNC(=O)c1cccnc1 | -8.6%
O=C(NCCN=C1NS(=O)(=O)c2ccccc21)c1ccc(S(=O)(=O)N2CCOCC2)cc1 | -16.1%
CCn1nc(C)c(NC(=O)/C=C/c2ccc(OC)c(COc3ccc(Br)cc3)c2)c1C | 13.3%
CCc1ccc(CNC(=O)C2CC(=O)N(CCc3ccc(C)cc3)C2)cc1 (stereo not given) | -3.6%
COc1ccc2c(c1)c(=Cc1ccc(N(C)C)cc1)c1cc(-c3ccccc3)[n+](C)n12 | 126% (active)
O=C(COc1coc(CN2CCN(c3ccccc3F)CC2)cc1=O)N1CCc2ccccc21 | 21.9% (active)
Fc1ccc(-c2ccc(CNCc3ccccn3)o2)cc1Cl | -10.2%
CCOC(=O)Cc1csc(SCC(=O)NC(C)C23CC4CC(CC(C4)C2)C3)n1 (stereo not given) | -21%
COc1cccc(/C=N/NC(=O)CNC(=O)c2ccc(S(=O)(=O)N3CCOCC3)cc2)c1OC | 1.33%
COc1ccc(-c2cc(=O)c3c(O)cc(O[C@@H]4O[C@H](CO[C@@H]5O[C@@H](C)[C@H](O)[C@@H](O)[C@H]5O)[C@@H](O)[C@H](O)[C@H]4O)cc3o2)cc1O | 74.8% (active)
CCN(C(=O)COC(=O)c1ccc(COc2ccc3c(C)cc(=O)oc3c2)cc1)C1CCS(=O)(=O)C1 (stereo not given) | 2.03%
COc1ccc(C)cc1NC(=O)CN(C)S(=O)(=O)c1ccc2c(c1)n(C)c(=O)c(=O)n2C | -14%
c1ccc(C[C@H]2CNCCN2CCC23CC4CC(CC(C4)C2)C3)cc1 | 20.1% (active)
CC(Sc1nnnn1C1CCCCC1)C(=O)O (stereo not given) | 1.4%
COC(=O)CC1=NN(c2nc(C)cc(C)n2)C(=O)C1 | 0.664%
CCN(CC)C(=O)C(=O)c1cn(CC(=O)NCc2ccc3c(c2)OCO3)c2ccccc12 | -0.7%
CCn1c(NC(=O)c2ccccc2)c(-c2cccs2)c(=O)c2ccccc21 | -4.73%
O=C(Nc1cc(-c2nc3ncccc3o2)ccc1Cl)c1ccco1 | -46.8%
CC1COc2ccccc2N1C(=O)c1cccnc1Cl (stereo not given) | -2.06%
Cc1noc(C)c1NC(=O)Nc1cccc2c1O[C@H](CN(C)C(=O)Nc1ccccc1)[C@@H](C)CN([C@H](C)CO)C2=O | 4.59%
COC(=O)c1ccc2c(c1)S(=O)(=O)NC(=NCCCN1CCOCC1)S2 | 0.881%
